Where “and” joins values, the source holds several entries; their conditions need not be identical. Equal values may be shown once. Records with an inconclusive call do not appear. Some structures have more than one record in an assay (separate samples or runs), and their calls can disagree. Calls of active or inactive are those of the source. Calls come from the whole dose curve; as a rule, active = well fitted curve in the direction sought with a large enough effect; inconclusive = small, poorly fitted or top-dose-only effect, or another doubt; inactive = no such curve, though single readings can be large; an effect the other way counts as inactive or inconclusive.
Experiments:
CRL-7250 = normal cell line; assay: Cytotoxic Profiling of Annotated Libraries Using Quantitative High-Throughput Screening (AID 1296008); conditions: Five cell lines viability, CellTiter-Glo ATP luminescence, 48-72 h; max response: stronger effect = lower value; note: nearly all actives have a fitted effect of over 60% in size
In short: (§1)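 Cytotoxicity was measured as CellTiter-Glo ATP luminescence, read after 10 min at room temperature. Compound treatment of the cells lasted 48 or 72 hr at 37 degrees Celsius in a qHTS format.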

HEK293 = assay: as above; conditions: Five cell lines viability, CellTiter-Glo ATP luminescence, 48-72 h; max response: stronger effect = lower value
In short: as §1

MCC-13 = assay: qHTS assay to identify novel small-molecules to repurpose for Merkel cell carcinoma treatment (AID 1296009); conditions: MCC and control cell lines, CellTiter-Glo viability, 72 h; series mostly up to 46 µM; note: nearly all actives have a fitted effect of over 60% in size
In short: (§2)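 After compound transfer in DMSO, plates were kept 72 hr at 37 degree celsius. Luminescent ATP signal from CellTiter-Glo served as viability measure, normalized against DMSO and no-cell controls.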

MKL-2 = assay: as above; conditions: MCC and control cell lines, CellTiter-Glo viability, 72 h; series mostly up to 46 µM
In short: as §2

C33A = assay: Primary qHTS to identify gynecologic anti-cancer compounds using libraries of approved drugs and bioactive compounds (AID 1345084); conditions: Gynecologic cancer cell panel viability, ATPlite luminescence, 48 h; series mostly up to 57.5 µM; note: nearly all actives have a fitted effect of over 55% in size
In short: (§3)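 Measured: luminescence after ATPlite addition (15 min, RT). Exposure: 48 h, 37 C, 5% CO2.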

CASKI = assay: as above; conditions: Gynecologic cancer cell panel viability, ATPlite luminescence, 48 h; series mostly up to 57.5 µM
In short: as §3

HaCat [1] = assay: Cytotoxic Profiling of Annotated Libraries Using Quantitative High-Throughput Screening (AID 1296008); conditions: Five cell lines viability, CellTiter-Glo ATP luminescence, 48-72 h; max response: stronger effect = lower value; note: nearly all actives have a fitted effect of over 60% in size
In short: as §1

KB-3-1 = assay: as above; conditions: Five cell lines viability, CellTiter-Glo ATP luminescence, 48-72 h; max response: stronger effect = lower value
In short: as §1

NIH3T3 [2] = assay: as above; conditions: Five cell lines viability, CellTiter-Glo ATP luminescence, 48-72 h; max response: stronger effect = lower value
In short: as §1

UISO = assay: qHTS assay to identify novel small-molecules to repurpose for Merkel cell carcinoma treatment (AID 1296009); conditions: MCC and control cell lines, CellTiter-Glo viability, 72 h; series mostly up to 46 µM; note: nearly all actives have a fitted effect of over 60% in size
In short: as §2

WaGa = assay: as above; conditions: MCC and control cell lines, CellTiter-Glo viability, 72 h; series mostly up to 46 µM
In short: as §2

HeLa = assay: Primary qHTS to identify gynecologic anti-cancer compounds using libraries of approved drugs and bioactive compounds (AID 1345084); conditions: Gynecologic cancer cell panel viability, ATPlite luminescence, 48 h; series mostly up to 57.5 µM; note: nearly all actives have a fitted effect of over 55% in size
In short: as §3

Hek293T [3] = assay: as above; conditions: Gynecologic cancer cell panel viability, ATPlite luminescence, 48 h, control line for the selectivity index; series mostly up to 57.5 µM
In short: as §3

Es-2 = assay: as above; conditions: Gynecologic cancer cell panel viability, ATPlite luminescence, 48 h; series mostly up to 57.5 µM
In short: as §3

HACAT [4] = assay: qHTS assay to identify novel small-molecules to repurpose for Merkel cell carcinoma treatment (AID 1296009); conditions: MCC and control cell lines, CellTiter-Glo viability, 72 h; series mostly up to 44.8 µM; note: nearly all actives have a fitted effect of over 60% in size
In short: as §2

HEK293T [5] = assay: as above; conditions: MCC and control cell lines, CellTiter-Glo viability, 72 h; at 44.8 µM (top of the series) unless noted
In short: as §2

MCC-26 = assay: as above; conditions: MCC and control cell lines, CellTiter-Glo viability, 72 h; series mostly up to 46 µM
In short: as §2

MKL-1 = assay: as above; conditions: MCC and control cell lines, CellTiter-Glo viability, 72 h; series mostly up to 46 µM
In short: as §2

NIH3T3 [6] = assay: as above; conditions: MCC and control cell lines, CellTiter-Glo viability, 72 h; at 44.8 µM (top of the series) unless noted
In short: as §2
% is set by controls: 0 for no effect and ±100 for the full control effect; potency is the fitted concentration of half-maximal effect.

COc1cc2c(NC3CCN(C(C)C)CC3)nc(C3CCCCC3)nc2cc1OCCCN1CCCC1
active: Potency (CRL-7250) 8.33 µM and 4.11 µM | Potency (HEK293) 7.43 µM and 5.8 µM | Potency (MKL-2) 6.62 µM | Potency (C33A) 28.2 µM | Potency (CASKI) 20 µM
inactive: Potency (MCC-13)

CN[C@H]1CCc2cc(OC)c(OC)c(OC)c2-c2ccc(OC)c(=O)cc21
inactive: max response (HaCat [1]) -10.1%
active: Potency (CRL-7250) 14.8 nM | Potency (HEK293) 0.0015 µM | Potency (KB-3-1) 3.7 nM and 46.1 nM | Potency (MCC-13) 0.0209 µM

Cn1c2ccccc2c2c3c(c4c5ccccc5n(CCC#N)c4c21)CNC3=O
inactive: max response (KB-3-1) 4.23% and -14.5% | max response (NIH3T3 [2]) -14.2% | Potency (C33A) | Potency (CASKI) | Potency (HeLa) | Potency (Hek293T [3])
active: Potency (CRL-7250) 14600 nM | Potency (HEK293) 2.35 µM and 7.31 µM | Potency (NIH3T3 [2]) 10.5 µM | Potency (UISO) 2.09 µM | Potency (WaGa) 6.62 µM

CC(C)=CCCC(C)=CCCC(C)=CCSc1ccccc1C(=O)O
active: Potency (CRL-7250) 148 nM | Potency (HEK293) 1.66 µM | Potency (KB-3-1) 4.69 µM | Potency (NIH3T3 [2]) 14.8 µM

Cc1cc(C(=O)N2CCN(c3cccc(Cl)c3)CC2)n(-c2ccccc2)n1
active: Potency (CRL-7250) 4.69 µM and 5.8 µM | Potency (HEK293) 526 nM and 1.46 µM | Potency (KB-3-1) 833 nM and 1.64 µM | Potency (UISO) 1.66 µM | Potency (Es-2) 11.2 µM | Potency (HeLa) 8.91 µM

O=C(O)[C@H](Cc1c[nH]c2ccccc12)N1C(=O)c2ccccc2C1=O
inactive: outcome (CRL-7250) | outcome (HaCat [1]) | max response (KB-3-1) 3.99% | max response (NIH3T3 [2]) 4.64% | Potency (HACAT [4]) | outcome (HEK293T [5]) inactive [at 92 µM] | Potency (MCC-13) | Potency (MCC-26) | Potency (MKL-1) | Potency (MKL-2) | Potency (UISO) | Potency (WaGa)

O=C(O)c1ccc2c(c1)nc(Nc1cccc(Cl)c1)c1ccncc12
inactive: max response (KB-3-1) 6.46% | outcome (NIH3T3 [2]) | Potency (MKL-1) | outcome (NIH3T3 [6])
active: Potency (CRL-7250) 14600 nM | Potency (HEK293) 10.3 µM | Potency (KB-3-1) 20.6 µM | Potency (MKL-2) 5.26 µM | Potency (UISO) 4.18 µM | Potency (CASKI) 35.5 µM

CN1CCN(c2cc(C(=O)Nc3ccc4c(c3)-c3c(c(C(N)=O)nn3-c3ccc(F)cc3)CC4)c(Cl)cn2)CC1
inactive: max response (CRL-7250) -32.2% | outcome (HaCat [1]) | Potency (HACAT [4]) | Potency (MCC-13) | Potency (MCC-26) | Potency (UISO) | Potency (WaGa)
active: Potency (HEK293) 20.9 µM | Potency (MKL-1) 26.4 µM | Potency (MKL-2) 26.4 µM
